# Compounds with a hit are over-represented: about 0.47% of the library has one in this group of screens.
# Mm-Cpn inhibitor = Inhibitors of TCP-1 ring complex (TRiC) of Methanococcus maripaludis (MmCpn): qHTS. Potency, µM (top dose mostly 76.9 µM), hits mostly inhibitors. actives 0.031% (n = 330,000). purified Mm-Cpn ATPase, ADP Transcreener TR-FRET; note: nearly all actives have a fitted effect of over 80% in size
#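 Compound-treated chaperonin, 25 nM final, turns over 10 uM ATP at 37°C for 30 min following a 10 min preincubation; ADP generated competes with ADP-d2 for Eu-cryptate antibody, lowering FRET.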
# CCT chaperon mod = High-Throughput Screening for Modulators of Cytosolic Chaperonin Activity; purified chaperonin ATPase assay, HTRF ADP detection, 30 min; activity change, % (no concentration beside the values), hits read low; actives 0.3% (n = 360,000); in the data active = activity change below about -30%
#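 TRiC (40 or 20 nM final, by batch activity) in 30 mM Tris pH 7.4, 100 mM KCl, 5 mM MgCl2, 1 mM DTT was treated with compound at 76 uM single dose, then 10 uM ATP, 30 min at 37 °C. ADP was read by HTRF Transcreener.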
# AT treatment = qHTS Assay for Identifying a Potential Treatment of Ataxia-Telangiectasia. F2112 A-T fibroblasts, KAP-1 phosphorylation AlphaLISA; neocarzinostatin DNA damage 30 min before lysis. Potency, µM (highest dose often 57.5 µM), usual class: activators. actives 0.19% (n = 320,000); note: nearly all actives have a fitted effect of over 45% in size
#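 ATM-like activity read as KAP-1 phosphorylation via AlphaLISA donor/acceptor antibody pairs after lysis and 6 hr at 25C. Cells were ATM-null patient fibroblasts (F2112, hTERT), dosed 60 min, then exposed to the DSB inducer NCS for 30 min.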
# Apoferritin bind = qHTS Assay for Identification of Novel General Anesthetics; AID 485281, 2010; Ferritin light chain (Equus caballus), P02791; actives 0.074% (n = 350,000); Potency, µM (titrated, usually from 77.5 µM), actives largely listed as inhibitors; apoferritin/1-aminoanthracene competitive binding, fluorescence; note: nearly all actives have a fitted effect of over 20% in size
# Target sequence (P02791 2-175 limits assumed): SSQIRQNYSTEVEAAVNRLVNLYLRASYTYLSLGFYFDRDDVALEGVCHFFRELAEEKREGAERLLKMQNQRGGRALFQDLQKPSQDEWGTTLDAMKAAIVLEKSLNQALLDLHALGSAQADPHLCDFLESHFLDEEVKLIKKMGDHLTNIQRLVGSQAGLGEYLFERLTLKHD
#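 Probe: 1-aminoanthracene (50% saturated, PBS). Protein: horse-spleen apoferritin, 10 uM. Incubation: 10 min, room temperature. Detection: 380 nm excitation, 535 nm emission. Analysis: normalized response, four-parameter Hill.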
# Hits are given with their value; – = inactive; ? = inconclusive; · = not tested or not shown; [ ] = dose if it differs, or a comment. Unless noted, calls come from the whole dose curve; as a rule, active = well fitted curve in the direction sought with a large enough effect; inconclusive = small, poorly fitted or top-dose-only effect, or another doubt; inactive = no such curve, though single readings can be large; an effect the other way counts as inactive or inconclusive.
SMILES,Mm-Cpn inhibitor,CCT chaperon mod,AT treatment,Apoferritin bind
Cc1ccc(-n2nnnc2SCC(=O)NC(=O)Nc2ccc3c(c2)OCCO3)cc1,–,–,–,–
CCC(C)Nc1nc(-c2c[nH]c3ccccc23)cs1 (stereo unspecified),–,–,35µM,–
CCCCNc1c(-c2ccc(SC(C)CC)cc2)nc2ccccn12 (stereo unspecified),–,–,22µM,·
O=C1C(=O)N(CC2CCCO2)C(c2ccccc2[N+](=O)[O-])/C1=C(/O)c1ccccc1 (stereo unspecified),–,-49,–,–
COc1ccc(-c2cc(C(=O)Nc3ccc(C)c(C)c3)no2)cc1,–,–,12.6µM,–
COCc1cc(CNC(=O)C2CCC(=O)N(Cc3cccc(OC)c3)C2)[nH]n1 (stereo unspecified),–,-47.9,–,–
CC1=C(C(=O)Nc2ccccc2)C(c2ccncc2)n2nc(SCc3ccccc3)nc2N1 (stereo unspecified),·,·,·,–
Cc1ccc(CCNC(=O)C2CC(c3cccc(F)c3)=NO2)cc1 (stereo unspecified),–,–,14.1µM,–
CSCC[C@H](NC(=O)[C@H](CO)NC(=O)[C@H](Cc1ccc(O)cc1)NC(=O)[C@@H](N)CO)C(=O)N[C@@H](CCC(=O)O)C(=O)N[C@@H](Cc1cnc[nH]1)C(=O)N[C@@H](Cc1ccccc1)C(=O)N[C@@H](CCCNC(=N)N)C(=O)N[C@@H](Cc1c[nH]c2ccccc12)C(=O)NCC(=O)N[C@@H](CCCCN)C(=O)N1CCC[C@H]1C(=O)N[C@H](C(=O)NCC(=O)N[C@@H](CCCCN)C(=O)N[C@@H](CCCCN)C(=O)N[C@@H](CCCNC(=N)N)C(=O)N[C@@H](CCCNC(=N)N)C(=O)N1CCC[C@H]1C(=O)N[C@H](C(=O)N[C@@H](CCCCN)C(=O)N[C@H](C(=O)N[C@@H](Cc1ccc(O)cc1)C(=O)N1CCC[C@H]1C(=O)N[C@@H](CC(N)=O)C(=O)NCC(=O)N[C@@H](C)C(=O)N[C@@H](CCC(=O)O)C(=O)N[C@@H](CC(=O)O)C(=O)N[C@@H](CCC(=O)O)C(=O)N[C@@H](CO)C(=O)N[C@@H](C)C(=O)N[C@@H](CCC(=O)O)C(=O)N[C@@H](C)C(=O)N[C@@H](Cc1ccccc1)C(=O)N1CCC[C@H]1C(=O)N[C@@H](CC(C)C)C(=O)N[C@@H](CCC(=O)O)C(=O)N[C@@H](Cc1ccccc1)C(=O)O)C(C)C)C(C)C)C(C)C,·,·,·,–
NNc1nc(Nc2ccccc2)nc(Nc2ccccc2)n1,–,–,–,–
CC(=O)c1ccc(NC(=S)Nc2cccc3cnccc23)cc1,–,–,39.8µM,–
O=C(CP(=O)(c1ccccc1)c1ccccc1)Nn1cnnc1,–,-53.4,–,–
COc1ccc(COC(=O)N/N=C2/C[C@@H](O)[C@@H](O)[C@@H]3[C@@H]4C(=O)N(Cc5ccccc5)C(=O)[C@H]4CC[C@H]23)cc1,·,·,·,–[15.3 µM]
C#CCn1c(=NC(=O)c2cc(Cl)sc2Cl)sc2cc(S(N)(=O)=O)ccc21,50.1µM,–,–,?
C[C@]12CC[C@@H]3c4ccc(O)cc4CC[C@H]3[C@@H]1CC[C@H]2O,·,·,·,–
COc1ccc(NC(=O)c2ccco2)cc1NC(=O)COc1ccccc1Cl,·,·,·,–
Cc1cc(Cl)ccc1NC(=O)CCn1nc(C)c2c(C)n(-c3ccccc3)nc2c1=O,·,·,·,–
O=C(NCCC1=CCCCC1)c1ccc2c(c1)sc1nc(-c3ccc(F)cc3)cn12,·,·,·,–
COc1cccc(N2CC(NC(=O)C3CC3)CC2=O)c1 (stereo unspecified),·,·,·,–
CSc1nncc(/C(C)=N/O)n1,–,-57,–,–
CC(O)[C@H]1CNC(=O)C(=O)N1CC1(c2ccccc2)CC1 (stereo partly specified),–,–,8.9µM,–
Cc1nnc(SCC(=O)NC(=O)Nc2ccc3c(c2)OCCO3)n1N,–,–,0.71µM,–
Cc1n[nH]c(=S)n1-c1cccc(Cl)c1,–,-55,–,–
CN(C)c1ccc2c(-c3ccccc3)c3ccc(=[N+](C)C)cc-3oc2c1,·,·,·,–
N#Cc1ccc(NC(=O)COC(=O)C2CCC2)cc1,·,–,·,·
SMILES,Mm-Cpn inhibitor,CCT chaperon mod,AT treatment,Apoferritin bind
Cc1ccc(NC(=O)Cn2c(=O)n(-c3ccc(C)cc3)c(=O)c3c2cnn3C)cc1,·,·,·,–
CCc1cc(C(C)=O)c(O)cc1OCCCCCC(C)(C)c1nn[nH]n1,·,·,·,–
CN1CCN(CC(C)(C)NS(=O)(=O)c2ccccc2)CC1,–,–,–,·
COc1c(N2CCN(C(=S)NC3CC4CCC3C4)C(C)C2)c(F)cc2c(=O)c(C(=O)O)cn(C3CC3)c12 (stereo unspecified),–,–,28.2µM,–
O=C(CN1CCCC1)Nc1ccccc1Sc1ccc(Cl)cc1,–,-35,–,–
CCOc1ccccc1-c1nc(C(N)=O)c2[nH]c(=O)n(-c3cccc(C)c3)c2n1,–,–,–,?
Cc1ccc(S(=O)(=O)NC(=O)NN2CCCCCC2)cc1,–,–,–,–
COc1ccc(-c2nc(CS(=O)CC(=O)NCc3ccccc3Cl)c(C)o2)cc1OC (stereo unspecified),·,·,·,–
CC(=O)Nc1ccc(C2=NN(c3ccccc3)C(c3cccs3)C2)cc1 (stereo unspecified),–,–,25.1µM,–
COc1ccc(CC(=O)N(C)CC(=O)Nc2ccccc2SC)cc1,–,-46,–,–
c1ccc(-c2nc3ccccc3[nH]2)cc1,–,–,–,–
CC(C)CCN(C(=O)CNC(=O)c1cccs1)C(C(=O)NC1CCCC1)c1ccncc1 (stereo unspecified),–,–,–,–
CSc1ccc(/C=C/c2nc3ccccc3n2S(=O)(=O)c2ccc(Br)cc2)cc1,·,·,·,–
CCn1cc(Cl)c(C(=O)Nc2nc3ccccc3n2CCN2CCCCC2)n1,–,–,12.6µM,–
N#Cc1ccc(NC(=O)COC(=O)CNC(=O)C2CCCCC2)cc1,–,–,·,8.91µM
CC(C)CCN(C(=O)CNC(=O)c1cccs1)C(C(=O)NC1CCCCC1)c1cccnc1 (stereo unspecified),–,–,18µM,–
CCN(CC)S(=O)(=O)c1ccc(N2CCOCC2)c(NC(=O)C23CC4CC(CC(Cl)(C4)C2)C3)c1,–,-72,–,–
Cc1ccc(-c2[nH]c3c(c2-c2c(-n4cccc4)n(C)c(=O)[nH]c2=O)c(=O)[nH]c(=O)n3C)cc1,·,·,·,–
Cc1ccc(C)c(N2CCN(S(=O)(=O)c3ccc4[nH]c5c(c4c3)CCCCC5)CC2)c1,·,·,·,–
C#CCOCCOCCOCCNc1nc(N2CCN(C(=O)[C@H](CCC(=O)O)n3cc(C(N)CO)nn3)CC2)nc(N2CCN(C(=O)[C@H](CCC(=O)O)n3cc(C(N)CC(C)C)nn3)CC2)n1 (stereo partly specified),–,·,18µM,–
CN(C(=O)COc1cc(=O)n(C)c2ccccc12)c1cccc(Cl)c1,–,–,–,–
O=C(NC(CC1CCCCC1)C(=O)O)c1ccccc1 (stereo unspecified),–,–,25.1µM,·
Cc1ccc(NC(=S)Nc2cccc3cnccc23)cc1,–,–,–,–
O=C(CSc1ncccn1)N1CCc2ccccc2C1,–,–,–,–
CN(C)c1ccc(-c2nc3ccccn3c2Nc2ccc3c(c2)OCCO3)cc1,·,·,·,–
O=C(Nc1nnc2n1CCS2)c1ccco1,–,-73.4,–,–
